# In PubChem BioAssay AID1039 (National Center for Advancing Translational Sciences (NCATS), 2008):
# Active and inactive are the calls of the source. Calls follow the shape of the full dose curve.
# Test: Normal 2 Cell Viability Secondary Assay for qHTS Assay for Epigenetic Modulators
# Settings: Normal 2 bronchial epithelial viability, MTS, 4 days
# Excerpt: NIH Molecular Libraries Screening Centers Network [MLSCN] NIH Chemical Genomics Center [NCGC] MLSCN Grant: 1 X01 MH079860-01 Assay Provider: Elisabeth D. Martinez, University of Texas SW Medical Center NCGC Assay Overview: This secondary assay characterizes selected actives identified in the qHTS of the Locus Derepression (LDR) assay (PubChem AID 597). The LDR assay detects the derepression of a GFP reporter that is stably integrated in a region of the genome of murine c127i mammary cells that is presumably silenced. Compounds that cause derepression of the locus to express GFP are identified by enumerating GFP positive cells using a laser-scanning microplate cytometer. […] Normal 2 cell viability was measured using Cell Titer 96 AQueous One (Promega), an assay which detects the ability of metabolically active cells to reduce a tetrazolium salt substrate (MTS), into a soluble formazan product that can be measured by colorimetry.
# NCGC Assay Protocol Summary Normal 2 cells were plated in 96-well flat bottom tissue culture dishes (Corning) and grown overnight at 37 C and 5% CO2, then treated with compounds, incubated 4 days, and assayed for viability using the Cell Titer 96 AQueous One kit (Promega) according to the manufacturer's protocol. Absorbance at 490 nm and 650 nm (reference) was measured by a Spectra Max (Molecular Devices). […]
smiles,measurement,value
CN1CSC(=S)N(C)C1,outcome,inactive
